Source: PubChem BioAssay (National Center for Advancing Translational Sciences (NCATS))
Shown are actives, neighbours in structure and some others; about 3.1% of the full set was active somewhere.
PLK1 PBD block – qHTS for Inhibitors of PLK1-PDB (polo-like kinase 1 - polo-box domain): Primary Screen. Serine/threonine-protein kinase PLK1 (Homo sapiens), P53350. Plk1 PBD binding of FITC phosphopeptide, fluorescence polarization. Potency, µM, for the others: max response, negative = inhibition, most hits filed as inhibitors. 360,000 compounds, 2.8% hits. AID 720504, 2013; also: potency is read from the fitted curve at half-maximal effect; series mostly up to about 57 µM; % is scaled to controls: 0 for no effect and ±100 for the full control effect; nearly all actives have a fitted effect of over 65% in size
TSHR antagonist – Antagonists of the Thyroid Stimulating Hormone Receptor: HTS campaign; Thyrotropin receptor (Homo sapiens), P16473; TSHR-expressing cells, TSH-stimulated cAMP HTRF, 2 h; active compounds read low; activity change, negative = inhibition, % at 11.5 µM; 330,000 compounds, 0.2% hits; AID 504810, 2011;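 active = activity change below a set negative limit, meaning inhibition stronger than a set level, cut at about -70% in these data; inconclusive = activity change between two set negative limits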; also: % is scaled to controls: 0 for no effect and ±100 for the full control effect
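Freshly harvested TSHR cells receive pin-tooled compound, then EC80 TSH at 4nM final. After 2 hours at 37 deg C, antibody in lysis buffer and cAMP-d2 are added; 30 minutes at ambient temperature precede the HTRF read.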
uPA surface inh – qHTS for Inhibitors of Cell Surface uPA Generation. cell surface uPA generation assay, qHTS. Potency, µM (series often up to 38.3 µM), inactives show top-dose activity change, negative = inhibition, hits mostly inhibitors. 330,000 compounds, 0.31% hits. AID 540303, 2011; active = well fitted inhibition curve with a large enough effect; inconclusive = small, poorly fitted or top-dose-only effect; inactive = no such curve, though single readings can be large or run the other way; tested in mouse RAW 264.7 cells; also: potency is read from the fitted curve at half-maximal effect; % is scaled to controls: 0 for no effect and ±100 for the full control effect; nearly all actives have a fitted effect of over 55% in size
VDR inhibitor – Inhibitors of the vitamin D receptor (VDR): qHTS. Vitamin D3 receptor (Homo sapiens), P11473. VDR-SRC2-3 peptide fluorescence polarization, 2 h. Potency, µM, for inactives: max response, negative = inhibition, most hits filed as inhibitors. 400,000 compounds, 0.93% hits. AID 504847, 2011; also: potency is read from the fitted curve at half-maximal effect; % is scaled to controls: 0 for no effect and ±100 for the full control effect
Target sequence (P11473 whole entry, looked up): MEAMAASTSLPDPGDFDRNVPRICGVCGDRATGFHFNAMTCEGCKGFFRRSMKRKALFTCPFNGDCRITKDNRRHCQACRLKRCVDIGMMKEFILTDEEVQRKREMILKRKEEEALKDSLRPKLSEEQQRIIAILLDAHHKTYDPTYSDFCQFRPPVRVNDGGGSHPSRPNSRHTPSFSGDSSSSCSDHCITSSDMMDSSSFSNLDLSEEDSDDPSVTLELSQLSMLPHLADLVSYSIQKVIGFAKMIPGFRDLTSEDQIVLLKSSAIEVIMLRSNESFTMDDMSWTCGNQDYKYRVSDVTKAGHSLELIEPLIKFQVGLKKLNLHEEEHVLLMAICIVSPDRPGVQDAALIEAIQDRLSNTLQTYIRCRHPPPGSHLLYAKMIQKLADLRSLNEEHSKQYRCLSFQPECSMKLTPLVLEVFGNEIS
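FP read-out; VDR + SRC2-3 coactivator peptide; 23 nl compound by pintool; 2 h RT incubation; reagents held at 4 deg C, protected from light.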
TSG101-PTAP inh – qHTS Assay for Iinhibitors of HIV-1 Budding by Blocking the Interaction of PTAP/TSG101; Fluorescence polarization, FITC-PTAP peptide / Tsg101 binding; Potency, µM (titrated, usually from 115 µM), for the others: at the top dose activity change, negative = inhibition, usual class: inhibitors; 340,000 tested, under 10 active; AID 493005, 2010; active = well fitted inhibition curve with a large enough effect in the main read-out, with a control signal flat, not every such curve was filed as active; inconclusive = small, poorly fitted or top-dose-only effect, or effect the other way, or a change in a side signal; inactive = no such curve, though single readings can be large or run the other way; also: potency is read from the fitted curve at half-maximal effect; % of control where 0% means no effect
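Steps: Tsg101 binding domain dispensed (10 uM final), compounds pinned in DMSO, FITC-labeled PTAP-motif peptide added (50 nM final); after 20 min binding at room temperature, polarization measured.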
The depositor's hits bear a star; u = inconclusive; x = no result given; ! = not active in a repeat. Unless noted, calls follow the shape of the dose curve; as a rule, active = well fitted curve in the direction sought with a large enough effect; inconclusive = small, poorly fitted or top-dose-only effect, or another doubt; inactive = no such curve, though single readings can be large; an effect the other way counts as inactive or inconclusive.

SMILES | PLK1 PBD block | TSHR antagonist | uPA surface inh | VDR inhibitor | TSG101-PTAP inh
COCCOCCn1c(/C=C/c2ccccc2)nc2ccccc21 | 19µM* | 0 | -6% | u | -1%
CCOC(=O)C1CCN(Cc2ccc(O)c3ncccc23)CC1 | 27µM* | -5 | -9% | 4% | 0%
O=C1C(Cc2ccccc2)Nc2ncnc(N3CCN(c4ccccc4)CC3)c2N1Cc1ccccc1 (centres undefined) | u | -20 | -5% | -16% | -9%
CC(C)NC(=O)c1onc(CSc2ccc(F)c(F)c2)c1C(=O)O | 24µM* | 16 | -5% | -19% | 0%
COc1ccc(NC(=O)CNC(=O)c2nn(-c3ccc(OC)cc3OC)c(=O)c3ccccc23)c(OC)c1 | 6% | -6 | 0% | 12% | -7%
CCn1c(N)c(C(=O)NCCCOC)sc1=S | 21µM* | 2 | -1% | u | -4%
CC/C=C\C/C=C\C/C=C\C/C=C\C/C=C\C/C=C\CCC(=O)O | x | x | x | 32µM*! | x
O=C1NC(=O)C(c2ccccc2[N+](=O)[O-])=C1Nc1ccc(O)c(Cl)c1 | -15% | -4 | 1% | 45µM*! | -6%
COc1cc(C(=O)CCN2CCC(c3ccccc3)C2)cc(OC)c1OC (centres undefined) | 27µM* | -2 | u | u | -2%
CN1CCN(C2=C(Cl)C(=O)c3ccccc3C2=O)CC1 | 9.5µM* | x | -15% | 50µM* | -16%
COc1ccc(S(=O)(=O)N2CCCC2C(=O)Nc2nnc(-c3cccnc3)s2)cc1 (centres undefined) | 27µM* | 24 | 12% | u | -10%
CCc1sc(-c2cc3cccc(OC)c3oc2=O)nc1-c1cc(C)ccc1C | x | x | x | -8% | x
CCN(CC)S(=O)(=O)c1cccc(C(=O)N/N=C/c2ccc(O)c(O)c2O)c1 | 8.4µM* | -12 | -2% | -13% | -1%
CCOc1ccc2oc(C(=O)OCC(=O)N3C(C)CCCC3C)c(C)c2c1 (centres undefined) | -1% | -79* | 8% | -3% | -9%
O=C(c1cccc([N+](=O)[O-])c1)N1CCN(c2ccc(Nc3ccccc3)nn2)CC1 | x | x | x | 5% | x
Cc1ccccc1-c1nn[nH]n1 | -5% | 1 | x | -17% | -3%
CC1CCCN(C(=O)CN2C(=O)CSc3ccc(S(=O)(=O)N4CCOCC4)cc32)C1 (centres undefined) | 27µM* | 20 | -10% | -1% | -3%
O=C(NCc1ccccc1)c1nc(-c2ccc(Cl)cc2)n2c1CCCCC2 | x | x | x | -4% | x
Cc1ccc(C)c(N2CCN(C(=O)CCS(=O)(=O)c3ccc4c(c3)CCN4C(=O)C3CC3)CC2)c1 | -5% | -82* | -10% | -11% | -2%
CCc1cc2c(cc3c(=O)n(CC(=O)N4CCCCC4)ncn32)s1 | x | x | x | 7% | x
Cc1cc(=O)[nH]c(SCC(=O)OCc2ccccc2)c1C#N | 21µM* | 21 | 0% | -23% | -2%
O=S(=O)(Nc1ccc(-c2ccc3nncn3n2)cc1)c1cc(F)ccc1F | -1% | -6 | -4% | -13% | -4%
Cc1nn(Cc2c(Cl)cccc2Cl)c(C)c1NC(=O)c1cc(C(C)C)on1 | 3% | -11 | 3.2µM* | -6% | -2%
C=CC[n+]1c(/C=C2\C=Cc3cc(C)ccc3N2CC)ccc2ccccc21 | -2% | -34 | 8.9µM* | -14% | -3%
CCOc1ccc(CCNC(=O)Cn2c(C)c3cnn(-c4ccccc4)c(=O)c3c2C)cc1 | x | x | x | 4% | x
SMILES | PLK1 PBD block | TSHR antagonist | uPA surface inh | VDR inhibitor | TSG101-PTAP inh
CCc1ccc(-n2cccc2/C=C2/C(=N)N3C(=NC2=O)SN=C3S(C)(=O)=O)cc1 | 13µM* | u | -13% | u | -10%
O=c1[nH]c2ccccc2c(O)c1SCCO | -6% | 3 | -3% | 0% | -6%
NS(=O)(=O)c1ccc(N/N=C/c2ccc(O)c(O)c2O)c([N+](=O)[O-])c1 | 3µM* | 1 | 0% | u | -10%
COc1ccccc1Nc1ccc(Nc2ccccc2OC)nn1 | -1% | -2 | -3% | -1% | 0%
CN1CCN(C2=C(Cl)C(=O)N(C3CCCCC3)C2=O)CC1 | -8% | -9 | -12% | 1% | -4%
Cc1cccc(OCc2nnc(N)s2)c1 | 27µM* | -12 | x | u | -6%
O=S(=O)(c1cccc2nsnc12)N1CCN(c2ccc(F)cc2)CC1 | -11% | -3 | 3% | 4% | 0%
COc1cc(OC)cc(C(=O)Nc2nnc3n2CCS3)c1 | x | x | x | 0% | x
O=C(/C=C/c1ccccc1)C1C(=O)c2ccccc2C1=O | -24% | -8 | -10% | -2% | -6%
CCCSC1=C(C#N)C(c2cc(OC)ccc2OC)CC(=O)N1 (centres undefined) | -4% | -7 | -11% | 18% | -2%
O=C(CSCc1cnn(-c2ccccc2)c1-n1cccc1)NCc1cccc(Cl)c1 | x | x | x | 10% | x
CC(=O)Nc1cccc(NC(=O)c2cc3c(=O)n4cccc(C)c4nc3n2C)c1 | x | x | x | 21% | x
CCOC(=O)CSc1nnc(NCC(=O)OC)c(=O)[nH]1 | u | -8 | -4% | 40µM* | -2%
Cc1cccc(C)c1NC(=O)c1sc(-n2nc(C)c(Cc3ccc4c(c3)OCO4)c2C)nc1C | x | x | x | 2% | x
CCCS(=O)(=O)c1nc(S(=O)(=O)c2ccc(C)cc2)c(NCc2ccccc2)s1 | x | x | x | 4% | x
O=C1NC(=O)/C(=C\c2ccc(Cl)nc2)S1 | 27µM* | -14 | u | u | 2%
CCOc1ccc(S(=O)(=O)N2CCC(n3c(C)nc4cccnc43)CC2)cc1 | x | x | x | -6% | x
Cc1cccc(/N=C2/NC(=O)C(Cc3ccccc3)S2)n1 (centres undefined) | 30µM* | -5 | 6% | u | 2%
COc1cc(/C=C(\C#N)c2nc3ccccc3n2C)cc(OC)c1OC | x | x | x | -11% | x
N#Cc1ccc2c(=O)n(-c3ccccc3)sc2c1 | 3µM* | x | x | x | x
CCc1ccccc1NC(=O)Cc1ccc(-n2c(C)nc3cccnc32)cc1 | x | x | x | 1% | x
COCCNCc1ccccc1 | 30µM* | 9 | x | u | -3%
CN1CCN(/N=C/c2nc(-c3ccccc3Cl)n3ccccc23)CC1 | -6% | 3 | -10% | 15% | -1%
CC(C)c1ccc(N(CC(=O)O)S(=O)(=O)c2cccnc2)cc1 | 27µM* | 5 | -6% | -20% | -1%
